The panel holds about 79,000 compounds, 15% with a hit somewhere; the sample as a whole holds those more often. A number with no mark means an inactive call. The source made the active and inactive calls. Cut-off read from the data, not from the text of the source: active = growth inhibition above about 70%; inactive = the rest.
Assay: NCI Yeast Anticancer Drug Screen. Data for the sgs1 mgt1 strain (AID 161);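 note: 0% = growth of cultures given vehicle only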
Details: S. cerevisiae sgs1 mgt1 strain, at 50.0 µM (retest, dose inferred, filed as 5.0), hits give high values
Outline: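 Test agents were incubated with a DNA-repair-mutant yeast strain. Growth was then read and compared against vehicle-treated controls.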

Row | Compound | growth inhibition
1 | O=C1C(N=Nc2ccccc2)=C(O)C2C3C=CC(C3)C12 (centres undefined) | 95% (active)
2 | CC1CCCC(C(O)(C(=O)O)C2CCCC(C)C2)C1 (centres undefined) | 70% (active)
3 | Cc1c(Cl)ccc2c1NC(=O)C2(O)CC(=O)c1ccc(Cl)cc1 (centres undefined) | 100% (active)
4 | Cc1cc2c(=O)[nH]c(N)nc2nc1C | -13%
5 | C=C1C(=O)O[C@@H]2C[C@@]3(C)CCC[C@H](C)C3=C[C@H]12 | 98% (active)
6 | CCC(=NCCCCCCN=C(CC)c1cc(C)cc([N+](=O)[O-])c1O)c1cc(C)cc([N+](=O)[O-])c1O.[Fe] | 35%
7 | CCCCN(CCCC)CC(O)c1cc(-c2ccc(Cl)cc2)nc2c(Cl)cccc12 (centres undefined) | 12%
8 | COc1ccc2c(c1)CC/C(=C\c1ccc(OCCN(C)C)cc1)C2=O | 33%
9 | CCOC(=O)c1cc2c(nc1NCc1ccc(OC)c(OC)c1)/C(=C/c1ccccc1)CCCC2 | 94% (active)
10 | CSCS(=O)C[C@H](CO)NC(=O)/C=C/c1c(C)[nH]c(=O)[nH]c1=O (some centres undefined) | 98% (active)
11 | CCOC(=O)c1c(N)sc2c1CCCCC2 | 1%
12 | Cc1cc(N)c(C)c2c1[nH]c1ccc(Br)cc12 | 98% (active)
13 | N=C(N)Sc1ccc([N+](=O)[O-])cc1Cl | 97% (active)
14 | COc1c(OC)c(C2(O)C(=O)N(C)c3ccccc32)c(OC)c(OC)c1C1(O)C(=O)N(C)c2ccccc21 (centres undefined) | 1%
15 | Fc1cccc(NC(=S)SCc2ccc(Cl)cc2)c1 | 99% (active)
16 | Cc1ccc(/C=N/NS(=O)(=O)c2ccccc2)c(C)c1 | 15%
17 | CCCCCCCCCCCCNC(=O)C[n+]1cccc(C(=O)N(C)C)c1 | 46%
18 | CN(C)C(=S)/N=c1\ss/c(=N\S(=O)(=O)c2ccccc2)n1-c1ccccc1 | 26%
19 | O=C(NCCCl)Nc1c2ccccc2nc2ccccc12 | 23%
20 | COc1ccccc1NC(=O)/C(=C/c1ccccc1)C(C)=O | 12%

Row | Compound | growth inhibition
21 | Oc1[nH]c2ccccc2c1N=NC(=S)NCc1ccccn1 | 98% (active)
22 | c1cc2c(cc1CCCCCCCCCCc1ccc3c(c1)CCC3)CCC2 | 2%
23 | C=Cc1ccccc1C1(O)C=CC(OC)(OC)C=C1 | 14%
24 | CN(C)CC1CCc2c(ccc3ccccc23)C1=O (centres undefined) | 76% (active)
25 | CCCCC(C)(C)OC(=O)Nc1ccc(Br)cc1 | 95% (active)
26 | O=C(Nc1ccc(F)c(Cl)c1)Oc1ccc(Br)cc1Br | 66%
27 | CCO/C=C1\N=C(C(O)(c2ccc(Cl)cc2)c2ccc(Cl)cc2)OC1=O | 1%
28 | O=C1c2ccccc2C(O)(c2ccccc2)c2c(Cl)cccc21 (centres undefined) | 28%
29 | Nc1ccccc1-c1nc2c(ccc3ccccc32)[nH]1 | -5%
30 | CCCCCCCCCCCCCCNCCN | 97% (active)
31 | CC(C)CCCC(C)C1CCC2C3CC=C4OC(=O)CCC4(C)C3CCC12C (centres undefined) | 93% (active)
32 | CC(Br)C(=O)c1ccc2cc(Cl)c3ccccc3c2c1 (centres undefined) | 99% (active)
33 | N#CSc1ccc2nc(NCO)sc2c1 | 98% (active)
34 | c1ccc2c3[nH]c(c2c1)=Nc1ccc(cc1)-c1nc2ccc(cc2o1)N=c1[nH]c(c2ccccc12)=Nc1ccc2nc(oc2c1)-c1ccc(cc1)N=3 | 94% (active)
35 | CCOc1ccc2nc(NC(=O)c3c/c(=N\NC(=O)C[N+](C)(C)C)c4ccc(O)cc4o3)sc2c1 | 65%
36 | C[C@@H]1CC=C[C@@H](NC(=O)OCc2ccccc2)[C@H]1C=O | 15%
37 | O=C(/C=C/c1cccc([N+](=O)[O-])c1)CCl | 99% (active)
38 | CCC[CH2][Sn]([CH2]CCC)([O]C(=O)c1cccc(F)c1F)[O]C(=O)c1cccc(F)c1F | 78% (active)
39 | O=C(O)CCC(=O)NNc1ccccc1 | 58%
